Data from PubChem BioAssay (NCI).
The panel holds about 83,000 compounds, 20% with a hit somewhere; the sample as a whole holds those more often.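 Assay: single dose, 48 h. Readout: percent growth (0 = no net growth; negative = cell death). Active: <10.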 Values without a mark were called inactive. Activity calls are given as the source filed them.

System: M14 melanoma
Assay: NCI-60 one-dose screen, 48 h (100 = growth as untreated, 0 = no growth, -100 = all killed)
Conditions: 10 µM unless noted

| SMILES | growth |
| --- | --- |
| Cc1cc(N2CCCC2)nc(N(CCCNc2ccnc3cc(Cl)ccc23)Cc2ccc3c(c2)OCO3)n1 | -83.4% (active) |
| [2H]C1([2H])[C@H](C)O[C@H](C)C([2H])([2H])N1c1ccc(NC(=O)c2cccc(-c3ccc(OC(F)(F)F)cc3)c2C)cn1 | 77% |
| Cc1cc2c(-c3nc4ccccn4c3NC34CC5CC(CC(C5)C3)C4)c(O)c(O)cc2c(O)c1-c1c(C)cc2c(-c3nc4ccccn4c3NC34CC5CC(CC(C5)C3)C4)c(O)c(O)cc2c1O | -0.979% (active) |
| CC[C@H](Nc1ncnc2nc[nH]c12)c1nc2cccc(F)c2c(=O)n1-c1ccccc1 | 85.3% |
| COC(=O)C1=C(C(=O)OC)C23C=C(C)C1C2=C(C)C1(CC1)[C@@](C)(O)C3=O (some centres not stated) | -43.1% (active) |
| c1ccc2c(c1)CCN(NCCN1CCCC1)C2 | 93% |
| Cc1cc(N(CCNc2ccnc3cc(Cl)ccc23)Cc2cccs2)nc(Cl)n1 | -67.3% (active) |
| COc1cc(-c2nc(C(=O)Nc3ccc(C)cc3)nn2-c2ccc(F)c(F)c2)cc(OC)c1OC | 94.6% |
| O=C(Cn1c(=O)ccn(CCCCCCCCOc2ccc(Br)cc2)c1=O)Nc1ccc(Oc2ccc(Cl)cc2)cc1 | 70.1% |
| Cc1ccc(-c2cc3c(SCC(=O)Nc4cc(C(F)(F)F)ccc4Cl)nccn3n2)cc1 | 50.6% |
| CCCc1cc2cc(-n3nc(C)c4c3CC(C)(C)CC4=O)cc(NC3CCC(O)CC3)c2c(=O)[nH]1 (configuration not stated) | 23.6% |
| COc1ccc(C(=O)c2cc(OC)c(OC)c(OC)c2)cc1/C=C/C(=O)c1ccc(F)cc1 | 72.5% |
| CC(C)=CCc1cc2c(cc1O)C1=C(C(=O)C3=C(C1=O)S(=O)(=O)CCN3)C(C=C(C)C)O2 (configuration not stated) | -89.1% (active) |
| CN1CCN(c2nc(NCCNc3ccnc4cc(Cl)ccc34)c3ccccc3n2)CC1 | -63.3% (active) |
| COc1ccc(CCCc2c3[n+](cc4c(OC)c(OC)ccc24)CCc2cc4c(cc2-3)OCO4)cc1 | 85.1% |
| N#Cc1cc2[nH]c3ccc(OC(F)(F)F)cc3c2oc1=O | 68.4% |

| SMILES | growth |
| --- | --- |
| CCN1CCN(CCCN(C[C@H]2Cc3ccccc3CN2)[C@H]2CCCc3cccnc32)CC1 | 87.3% |
| Clc1ccc2c(NCCCNCc3ccc4c(c3)OCO4)ccnc2c1 | -72.5% (active) |
| Cc1cc(N2CCOCC2)nc(N(CCNc2ccnc3cc(Cl)ccc23)Cc2cccs2)n1 | 3% (active) |
| CCN1CCN(c2cc(C)nc(N(CCCNc3ccnc4cc(Cl)ccc34)Cc3ccc4c(c3)OCO4)n2)CC1 | -82.2% (active) |
| COc1cc(-c2cc(-c3ccc(Nc4ccnc5cc(Cl)ccc45)cc3)nc(N3CCOCC3)n2)cc(OC)c1OC | -22.2% (active) |
| COC(=O)C1CCc2sc3ncnc(Nc4cn[nH]c4C(=O)Nc4ccc(CN5CCN(C)CC5)cc4)c3c21 (configuration not stated) | -0.905% (active) |
| CO/C=C/C(=O)c1cc2cnc3c(=N)cc(NC(=O)C(C)C)c([nH]1)c23 | -61.3% (active) |
| CCN1CCN(c2nc(C)cc(N(CCNc3ccnc4cc(Cl)ccc34)Cc3ccc4c(c3)OCO4)n2)CC1 | -80.2% (active) |
| N#CC(C#N)=NO | 110% |
| C=CC(=O)N(C)[C@H]1C[C@H]2OC(C)(C1OC)n1c3ccccc3c3c4c(c5c6ccccc6n2c5c31)C(=O)NC4 (some centres not stated) | -1.74% (active) |
| Cc1ccc(NC(=O)NC(=O)CSc2nc3ccccc3nc2C)cc1 | 74.9% |
| C=CCn1c(=O)c2cnc(Nc3ccc(N4CCN(C)CC4)cc3)nc2n1-c1cccc(C(C)(C)O)n1 | 9.79% (active) |
| Clc1ccc2c(NCCNc3nc(N4CCCC4)nc4ccccc34)ccnc2c1 | -71.5% (active) |
| Clc1ccc(/C=C/c2cc(N3CCOCC3)c3cc(Cl)c(Cl)cc3n2)cc1 | 98.5% |
| Nc1ncnc2c1ccn2-c1cccc(NC(=O)c2ccc(N3CCOCC3)c(C(F)(F)F)c2)c1 | 44.5% |
| CC12O[C@H](C[C@@H](OC(=O)CCC(=O)O)[C@H]1O)n1c3ccccc3c3c4c(c5c6ccccc6n2c5c31)C(=O)NC4=O | -6.7% (active) |
